# Values joined by “and” are separate entries in the source; they are usually repeats but may differ in a detail not shown here. Equal values may be shown once. Records with an inconclusive call do not appear. Some structures have more than one record in an assay (separate samples or runs), and their calls can disagree. Active and inactive are the calls of the source. Calls come from the whole dose curve; as a rule, active = well fitted curve in the direction sought with a large enough effect; inconclusive = small, poorly fitted or top-dose-only effect, or another doubt; inactive = no such curve, though single readings can be large; an effect the other way counts as inactive or inconclusive.
# Columns and labels:
# [1] = Viability qHTS for spleen associated tyrosine kinase inhibitor (SYKi) naive MV4-11 cells (AID 1963823); details: MV4-11 AML viability, CellTiter-Glo luminescence, 72 h; series mostly up to 45 µM; note: nearly all actives have a fitted effect of over 40% in size
# How it was run: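 Viability of MV4-11 AML cells lacking prior SYK inhibitor exposure is scored by CellTiter-Glo luminescence following 72 hr compound incubation at 37 C, 5% CO2, seeded at 500 cells per well.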
# [2] = Viability qHTS for spleen associated tyrosine kinase inhibitor (SYKi) drug resistant MV4-11 cells (AID 1963824); details: SYKi-resistant MV4-11 viability, CellTiter-Glo, 72 h; series mostly up to 45 µM; note: nearly all actives have a fitted effect of over 35% in size
# How it was run: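 CellTiter-Glo luminescence, read 10 min after reagent addition, reports viability after a 72 hr compound exposure. Cells are an MV4-11 line made resistant to SYK inhibition, seeded at 500 per well onto compound-containing plates.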
# [3] = Quantitative highthroughput screen to assess conditional lethalithy of SEM cells grown in Human Plasma-Like Medium with dialyzed fetal bovine serum (HPLM+ds) (AID 1963882); details: SEM B-ALL cells in HPLM+ds, CellTiter-Glo viability, 48 h; series mostly up to 45.8 µM; note: nearly all actives have a fitted effect of over 35% in size
# How it was run: (§1)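 Each medium arm—HPLM with 10% dialyzed FBS, or RPMI1640 with 5 mM glucose and 10% untreated or dialyzed FBS—was screened against an 11-point, 3-fold compound titration for 48 h at 37 °C, with CellTiter-Glo luminescence as endpoint.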
# [4] = Quantitative highthroughput screen to assess conditional lethalithy of SEM cells grown in RPMI1640 with dialyzed fetal bovine serum (RPMI+ds) (AID 1963884); details: SEM B-ALL cells, RPMI+dialyzed FBS, CellTiter-Glo viability, 48 h; series mostly up to 45.8 µM; note: nearly all actives have a fitted effect of over 35% in size
# How it was run: as §1
# [5] = Cellular viability qHTS for adrenocortical cancer (ACC) cell line SW-13 (AID 1963989); details: SW-13 ACC cells viability, CellTiter-Glo, 48 h; activity (max response): stronger effect = lower value; note: nearly all actives have a fitted effect of over 65% in size;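 for activity (max response): cells grown in serum-free medium with ITS supplement; % is set by controls: 0 for no effect and ±100 for the full control effect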
# How it was run: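 Luminescent ATP read-out (CellTiter-Glo, 20 min at room temperature) measured metabolically competent SW-13 cells after 48 h compound treatment. Final concentrations spanned up to 46 uM; bortezomib served as positive control.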
# [6] = Cellular viability qHTS for adrenocortical cancer (ACC) cell line NCI-H295R (AID 1963990); details: CellTiter-Glo ATP luminescence, 48 h; series mostly up to 46.1 µM; note: nearly all actives have a fitted effect of over 60% in size
# How it was run: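 IC50 and maximal efficacy derive from four-parameter logistic modelling of titration curves, with reads scaled between DMSO-only wells (0%) and doxorubicin hydrochloride (100% inhibition). Compounds spanned up to 46 uM over 48 h.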
# [7] = Quantitative highthroughput screen to assess conditional lethalithy of SEM cells grown in RPMI1640 with unreated serum (RPMI+s) (AID 1963883); details: SEM B-ALL cells, CellTiter-Glo viability, 48 h; series mostly up to 45.8 µM; note: nearly all actives have a fitted effect of over 35% in size
# How it was run: as §1
# Potency is the fitted concentration of half-maximal effect.
Compound,Potency [1],Potency [2],Potency [3],Potency [4],activity (max response) [5],Potency [6],Potency [5],Potency [7]
O=C(O)c1cn(C2CC2)c2cc(N3CCNCC3)c(F)cc2c1=O,inactive,inactive,16.6 µM (active),3.72 µM (active),-3.87% (inactive) and 6.05% (inactive),inactive,,
O=C(NO)c1cnc(N2C[C@H]3C[C@@H]2CN3c2cc(C(F)(F)F)ccn2)nc1,2.35 µM (active),2.35 µM (active),,,,,10 µM (active),
CC(C)n1nc(-c2ccc3oc(N)nc3c2)c2c(N)ncnc21,36.6 nM (active) and 29.5 nM (active),73.1 nM (active) and 46.8 nM (active),0.0332 µM (active),,,0.0708 µM (active),0.1 µM (active),0.0469 µM (active)
Cc1c(NC(=O)OC[C@@H]2COCCN2)cn2ncnc(Nc3ccc4c(cnn4Cc4cccc(F)c4)c3)c12,10.3 µM (active) and 13.2 µM (active),8.2 µM (active) and 11.8 µM (active),9.35 µM (active),10.5 µM (active),,31.6 µM (active),15.8 µM (active),9.35 µM (active)
NC(=O)Nc1sc(-c2ccc(F)cc2)cc1C(N)=O,1.86 µM (active),3.32 µM (active),16.6 µM (active),14.8 µM (active),-22.4% (inactive),25.1 µM (active),,1.32 µM (active)
CN(C)Cc1cccc(N=C(c2ccccc2)c2c(O)[nH]c3cc(C(=O)N(C)C)ccc23)c1,2.95 µM (active),7.42 µM (active),16.6 µM (active),10.5 µM (active),,inactive,,7.43 µM (active)
CCc1nc(C(N)=O)c(Nc2ccc(N3CCC(N4CCN(C)CC4)CC3)c(OC)c2)nc1NC1CCOCC1,9 nM (active) and 18.6 nM (active),11.4 nM (active) and 26.3 nM (active),,0.209 µM (active),,2.82 µM (active),17.8 µM (active),0.295 µM (active)
CC[C@H](CC#N)OC(=O)N[C@@H](C)c1cccc(NC(=O)Nc2ccc(-c3cnco3)c(OC)c2)c1,326 nM (active) and 263 nM (active),231 nM (active) and 263 nM (active),,,,,28.2 µM (active),2.09 µM (active)
Cc1ccc(-n2nc(C(C)(C)C)cc2NC(=O)NCc2cc(F)ccc2Oc2ccc3c(cnn3CCO)c2)cc1,9.34 µM (active),10.3 µM (active),,,,,17.8 µM (active),
C[C@H]1O[C@H](O[C@H]2[C@H](O)[C@@H](O)[C@@H](O[C@H]3[C@H](O)[C@@H](O)C(O)O[C@@H]3CO)O[C@@H]2CO)[C@H](O)[C@@H](O)[C@@H]1N[C@H]1C=C(CO)[C@@H](O)[C@H](O)[C@H]1O (some centres undefined),inactive,inactive,,,-4.82% (inactive),,,
CCN(CC)CCCCNc1ncc2cc(-c3cc(OC)cc(OC)c3)c(NC(=O)NC(C)(C)C)nc2n1,5.8 µM (active) and 8.33 µM (active),5.8 µM (active) and 9.34 µM (active),14.8 µM (active),,,25.1 µM (active),28.2 µM (active),16.6 µM (active)
Cc1ccc2nc(NC(=O)CSc3nc4c(c(=O)n3-c3ccccc3)SCC4)sc2c1,inactive,inactive,,20.9 µM (active),-6.8% (inactive),,,16.6 µM (active)
COc1cc(Oc2ccnc3cc(OC)c(OC)cc23)ccc1NC(=O)NC(C)c1nccs1 (centres undefined),inactive and 7.42 µM (active),14.8 µM (active),,,0.628% (inactive),,,33.2 µM (active)
Cc1ccc(C(N)=O)cc1Nc1nccc(-c2cn(C(C)C)c3cnccc23)n1,0.0231 µM (active),0.0517 µM (active),3.32 µM (active),2.09 µM (active),,12.6 µM (active),8.91 µM (active),3.72 µM (active)
CC1(C)CCC2=C(O1)c1ccccc1C(=O)C2=O,8.33 µM (active),7.42 µM (active),26.4 µM (active),18.7 µM (active),,8.91 µM (active),15.8 µM (active),26.4 µM (active)
COc1cc(C(=O)N2CCC(N3CCN(C)CC3)CC2)ccc1Nc1ncc2c(n1)N(C)c1ccccc1C(=O)N2C,461 nM (active) and 1.32 µM (active),651 nM (active) and 1.18 µM (active),3.72 µM (active),,,12.6 µM (active),,

# Source: PubChem BioAssay (NCATS)
